hcDAF-12 act = activators of H. contortus DAF-12 nuclear receptor | HEK293 hcDAF-12 lit1-tk-luc reporter, luminescence; 0% DMSO, 100% Δ7-dafachronic acid | activation, % at 6.8 µM | hit rate 1.4% among 370,000 | AID 652067;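 active = activation above the mean of all tested compounds plus 3 SD, cut at about 5.5% in these data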
DAX1 inh-1 = blocks DAX1 repression of SF-1 activated StAR promoter; HEK293T StAR-luciferase reporter, SF-1/DAX-1 repression relief; inhibition, % at 6.8 µM; hit rate 1.1% among 370,000;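 active = inhibition above the mean over all tested compounds plus 3 SD, cut at about 3.6% in these data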;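 also: higher inhibition means more luminescence from relief of DAX-1 repression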
ssDAF-12 act = activators of S. stercoralis DAF-12 nuclear receptor. HEK293 ssDAF-12/GRIP1 lit1-tk-luc reporter, luminescence; % of 3 µM dafachronic acid response. activation, % at 6.8 µM. hit rate 1% among 370,000. AID 652126;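 active = activation above the mean over all tested compounds plus 3 SD, cut at about 0.9% in these data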
hgDAF12 agonist = activates the H. glycines DAF-12 receptor ligand-binding domain | hit rate 1.8% among 370,000 | AID 687014 | activation, % at 6.8 µM | HEK293 GAL4-hgDAF12 UAS-luciferase reporter, agonist luminescence; normalized to butyrate control;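 active = activation above a cutoff set at the mean of all screened compounds plus 3 SD, cut at about 10% in these data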
DAX1 inh-2 = inhibits human nuclear receptor DAX1; P51843; HEK293 Gal4-DAX1 luciferase reporter, luminescence; hit rate 0.99% among 340,000; AID 504766; inhibition, % at 6.75 µM;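 active = inhibition above the mean over all tested compounds plus 3 SD, cut at about 4.2% in these data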;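 also: inhibition shows as a rise in luminescence from relieved DAX1 repression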
Target sequence (P51843 207-470 limits assumed): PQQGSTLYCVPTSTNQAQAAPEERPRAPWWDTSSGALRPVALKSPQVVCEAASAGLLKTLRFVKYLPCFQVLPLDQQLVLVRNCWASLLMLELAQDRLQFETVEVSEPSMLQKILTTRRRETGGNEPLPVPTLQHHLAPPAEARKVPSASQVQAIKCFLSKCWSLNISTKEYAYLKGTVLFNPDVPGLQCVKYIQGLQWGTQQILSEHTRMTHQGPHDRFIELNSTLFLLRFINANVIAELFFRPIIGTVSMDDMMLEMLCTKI
Large screens that a line does not name were inactive. The list is not random: actives were taken first. Their share in the collection is about 4.1%.

CSc1ccc(C(=O)NCC2CCN(C(=O)C(=O)c3cc4ccccc4o3)CC2)cc1	none (no result: DAX1 inh-2)
Cn1nnc2c(NCc3ccco3)nccc21	none
COCCCn1cnn2c(=O)c3ccccc3nc2c1=O	none (no result: DAX1 inh-2)
CCCCN1C(=O)/C(=C2\SC(N3CCOCC3)=NC2=O)c2ccccc21	hcDAF-12 act 5.9
O=C(Nc1ccc(F)cc1)NC1CCCCCCC1	hgDAF12 agonist 12.4
O=C(CSC1=NCCS1)Nc1nc2ccccc2s1	ssDAF-12 act 1.2
Cc1ccc(C(=O)NNC(=O)C(NC(=O)c2cccc(C)c2)C(C)C)cc1 (stereo unspecified)	none
Cc1ccc(NC(=O)C2CCN(c3ncccn3)CC2)cc1C	none (no result: DAX1 inh-2)
COC(=O)Cc1c(OC)ccn(CCc2c[nH]c3ccccc23)c1=O	DAX1 inh-1 4.0
O=C1NC[C@@H](CCCCN2CCN(CCc3ccc(O)cc3)C(=O)C2=O)N(CCc2ccc(O)cc2)C1=O	none (no result: DAX1 inh-2)
COc1ccc(NC(=O)O/N=C/c2ccncc2)cc1	DAX1 inh-2 4.6
Fc1cccc(CNC(=S)OC2CCC23CCC(c2ccccc2)CC3)c1 (stereo unspecified)	none (no result: DAX1 inh-2)
Cc1ccc2cc(C=O)c(N3CCOCC3)nc2c1C	none
Clc1ccc(-n2ncc3c(NCc4ccco4)ncnc32)cc1	hgDAF12 agonist 13
O=C(Nc1ccc(F)cc1)c1nc[nH]c1C(=O)O	DAX1 inh-2 4.3
CC(=O)c1cccc(NC(=O)C2CCCC2)c1	none
C/C(CC(=O)NCc1ccccc1Cl)=N/NC(=O)c1ccccn1	hgDAF12 agonist 11
COc1cccc2oc3cc(C#CC4(O)CCCCC4)ccc3c(=O)c12	hcDAF-12 act 5.8, DAX1 inh-1 4.0
COc1cc(C(=O)N=c2sc3ccccc3n2C)cc(OC)c1OC	none
CCC[C@H](/C=C/C(=O)OC(C)(C)C)Sc1ccc(OC)cc1	none (no result: DAX1 inh-2)
O=C(Nc1ccccc1N1CCCCC1)c1ncoc1-c1ccc(F)cc1	none
O=C(NN1C(=O)c2ccccc2C1=O)c1ccncc1	none
C(=N\N1CCN(c2ccccn2)CC1)/c1ccccn1	ssDAF-12 act 1.1
CC(=O)C(Sc1nn(C)c(=S)s1)C(=O)Nc1ccccc1 (stereo unspecified)	ssDAF-12 act 1.0
O=C(Nc1ccc(F)cc1)c1ccccc1NC(=O)C1CCCCC1C(=O)O (stereo unspecified)	none
CCCCN(C(=O)c1oc2ccc(OCC)cc2c1C)c1c(N)n(CC(C)C)c(=O)[nH]c1=O	DAX1 inh-1 4.2
COCCn1c(SCC(=O)Nc2ccc(NC(C)=O)cc2)nc2c([nH]c3ccccc32)c1=O	none
CCN(Cc1ccccc1)c1ccc(N=Nc2nn(C)c(C)c2[N+](=O)[O-])cc1	none
Cn1c(=O)c2c(-c3ccccc3)n(-c3ccccc3N)cc2n(C)c1=O	hgDAF12 agonist 12
Cc1cc(NC(=O)CSc2nc3c(C)ccc(C)c3cc2C#N)no1	DAX1 inh-2 5.7
CCOC(=O)NC1(NCC(C)C)Oc2ccccc2O1	DAX1 inh-2 4.4
O=C(Nc1ccc2nsnc2c1)NC1CCCCC1	hgDAF12 agonist 11.9
Cc1cc(C)c(NC(=O)CCCC(=O)O)c(Cl)c1	none
Fc1ccccc1CSc1nnc(-c2cccs2)o1	DAX1 inh-1 3.7, hgDAF12 agonist 11.2
C=C1CC[C@@H]2[C@](C)(CCC[C@@]2(C)/C=C/[C@@H](O)C(C)(C)O)[C@H]1CC(=O)NCCS(=O)(=O)O	none
Cc1ccc(SCC(=O)N2CCN(c3ccccn3)CC2)cc1	none
O=C(O)/C(=C\c1ccccc1)c1ccc2ccccc2c1	none (no result: DAX1 inh-2)
COc1ccc(-n2c(=S)[nH]c3cc(C(=O)NCc4ccco4)ccc3c2=O)cc1OC	none
Nc1ccccc1-c1nnc(-c2ccccc2N)n1N	hcDAF-12 act 6.0, ssDAF-12 act 2.0
CC(C)C[C@H]1COc2cccc(F)c2S(=O)(=O)N1Cc1cn(Cc2ccc(F)cc2)nn1	none (no result: DAX1 inh-2)
C=C(C)c1nc(Oc2ccccc2)nc(Oc2ccccc2)n1	DAX1 inh-2 6.0
Oc1oc(-c2ccc(Br)cc2)nc1/C=N/c1ccccn1	hgDAF12 agonist 13
CC1(C)Cc2c(c(N3CCOCC3)nc3sc(C(=O)Nc4cccc(Cl)c4)c(N)c23)CO1	none
CC1CC(C(O)c2ccccn2)C(=O)C(C(O)c2ccccn2)C1 (stereo unspecified)	ssDAF-12 act 2.0
O=C1CCN(Cc2ccccc2)CCN1CCSc1ccccc1	none
O=C(NCCc1cccs1)C1CC(c2ccc([N+](=O)[O-])cc2)=NO1 (stereo unspecified)	hcDAF-12 act 5.8
CCOC(=O)/C=C/C(=O)N1CCc2ccccc21	none
CCOC(=O)C1=CCN(S(=O)(=O)c2ccc(Cl)cc2)C1c1ccc(Br)cc1 (stereo unspecified)	none (no result: DAX1 inh-2)
O=C(/C=C/c1ccccc1)NC(=O)c1ccccc1O	hgDAF12 agonist 11.6
COC(=O)c1ccc(C=NNC(=O)c2cc(-c3ccc(C)c(C)c3)n[nH]2)cc1	none (no result: DAX1 inh-2)
O=C(N/N=C/c1cccc(OC(=O)N2CCOCC2)c1)c1cccs1	hgDAF12 agonist 11
Cc1cc2c(cc1C)NC(=O)CC(c1ccccc1)=N2	hgDAF12 agonist 12
CCN1C[C@@H]2[C@@H]3C(=O)N(C)C(=O)[C@@H]3[C@](CC)(C1=O)N2C(=O)c1ccc(F)cc1	DAX1 inh-2 4.6
Cc1ccc(-n2nc3ccc(N)cc3n2)cc1Cl	hcDAF-12 act 6.2
CSc1ccccc1NC(=O)COc1ccccc1C	ssDAF-12 act 1.5
O=C(CSc1nnc(-c2ccc(Cl)cc2)o1)N1CCOCC1	hgDAF12 agonist 11.4
O=C1c2ccccc2C(=O)N1CCc1ccccc1	hcDAF-12 act 6.2, ssDAF-12 act 0.9
COc1ccc2nc(SCC(=O)N3CCNC3=O)[nH]c2c1	hgDAF12 agonist 11.5
COC(=O)c1c(C)oc(C)c1S(=O)(=O)N1CCCCC1	none
CC(=O)c1cccc(NC(=O)NC2CCCCCCC2)c1	none
COCCNC(=O)CN(Cc1ccc(F)cc1)C(=O)CCC(=O)Nc1nccs1	DAX1 inh-2 4.2
Cc1c(-n2c(O)c(C3=c4ccccc4=NC3=O)sc2=O)c(=O)n(-c2ccccc2)n1C	ssDAF-12 act 1.1
O[C@H](COc1cccc(Cl)c1)CN1CCC(C(O)(c2ccccc2)c2ccccc2)CC1	none (no result: DAX1 inh-2)
Cc1nc2c(ncn2-c2ccccc2)c(=O)n1NC(=O)CN1CCCCC1	DAX1 inh-2 4.5
Nc1ncnc2c1ncn2[C@@H]1O[C@H](C(=O)N2CCC[C@@H]2C(=O)OCc2ccccc2)[C@@H](O)[C@H]1O	hgDAF12 agonist 11.6 (no result: DAX1 inh-2)
COc1cc2c(cc1NC(=O)C(C)OC(=O)/C=C/c1ccc(OC(F)F)cc1)oc1ccccc12 (stereo unspecified)	hcDAF-12 act 8.2

Bioassay records as filed in PubChem BioAssay.
